LDHA block – blocks human lactate dehydrogenase A; P00338; 480,000 compounds, 0.15% hits; activity change, % (values are at about 110 or 230 µM); purified LDHA, NADH/diaphorase-resazurin fluorescence; stronger effect = lower value; in the data active means activity change below about -30%;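 further: plate controls were DMSO wells for no effect and wells without enzyme for full effect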
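Remaining NADH was detected by diaphorase (0.133 mg/mL) converting 37 µM resazurin to fluorescent resorufin, read at 0 and 20 minutes. The preceding 5-minute room-temperature reaction used 2 nM LDHA, 0.2 mM sodium pyruvate and 0.06 mM NADH at pH 7.4.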
D2 PAM-1 – positively modulates the human D2 dopamine receptor allosterically; HEK293 T-REx D2, calcium flux, EC20 dopamine potentiation; P14416; 340,000 compounds, 0.34% hits; potentiation, % at 10 µM;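 active means potentiation over 3 SD above the plate norm, cut at about 30% in these data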; further: 0% is about no effect
Target sequence (P14416 whole entry, looked up): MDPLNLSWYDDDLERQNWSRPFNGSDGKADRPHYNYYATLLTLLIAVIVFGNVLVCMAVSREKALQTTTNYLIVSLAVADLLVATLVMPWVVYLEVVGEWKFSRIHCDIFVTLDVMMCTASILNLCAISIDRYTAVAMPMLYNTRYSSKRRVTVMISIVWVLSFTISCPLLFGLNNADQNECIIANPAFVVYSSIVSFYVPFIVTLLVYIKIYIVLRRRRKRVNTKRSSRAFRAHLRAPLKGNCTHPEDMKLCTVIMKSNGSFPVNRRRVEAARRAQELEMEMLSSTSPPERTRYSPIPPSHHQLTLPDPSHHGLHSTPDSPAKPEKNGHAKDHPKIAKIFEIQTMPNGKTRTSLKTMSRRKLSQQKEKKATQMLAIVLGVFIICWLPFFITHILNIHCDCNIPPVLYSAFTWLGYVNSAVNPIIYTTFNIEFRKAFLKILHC
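Potentiation of an EC20 dopamine calcium response measured kinetically over 180 s, after a preceding 180 s compound-only read flagging agonists. Cells: inducible Hek293 Trex D2 line, 4000/well, cultured overnight at 30 C before dye loading.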
D2 ag-1 – activates the human D2 dopamine receptor; P14416; HEK293 T-REx D2 cells, calcium flux agonist mode; activation, % at 2 µM; 340,000 compounds, 0.53% hits;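 active means activation over 3 SD above normal in the single-dose calcium agonist read, cut at about 30% in these data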; further: 0% is about no effect
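Agonism scored from kinetic calcium signal (1 read/sec, 180 s) following compound pin transfer, after a 10 s baseline. Cells: HEK293 Trex line expressing inducible D2 receptor coupled to calcium, dye-loaded after overnight culture at 30 C.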
D2 ag-2 – activates the human D2 dopamine receptor; activation, % (test concentration not listed); 360,000 compounds, 0.084% hits; P14416; DiscoveRx PathHunter D2 beta-arrestin, luminescence, 90 min; 100% = 57 uM dopamine signal; AID 624465; in the data active means activation above about 40%
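DiscoveRx PathHunter D2 beta-arrestin cells (2,100/well) attached overnight, then compound-stimulated 90 min at 37 C in HBSS/10 mM HEPES/0.1% Tween-20 buffer; beta-galactosidase complementation read by luminescence after 1 h at ambient temperature. Dopamine 57 uM final (EC100) as control.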
D2 antagonist – antagonizes the human D2 dopamine receptor. inhibition, % at 10 µM. HEK293 TREx D2 cells, calcium flux, dopamine EC80. P14416. 340,000 compounds, 2% hits; in the data active means inhibition above about 30%; inactive means below that, where a call was filed; further: 0% is about no effect
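HEK293 T-REx D2 cells, tet-induced, calcium dye no-wash. Cpd pintool add, 180 s kinetic, then EC80 DA, 180 s kinetic. Ca flux read.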
D2 PAM-2 – potentiates the human D2 dopamine receptor allosterically; DiscoveRx D2 beta-arrestin cells, luminescence, 90 min; 100% = 57 uM dopamine signal; 360,000 compounds, 0.23% hits; P14416; potentiation, % (no concentration beside the values); in the data active means potentiation above about 50%
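D2 cells co-treated with compound plus 50 nM dopamine (EC20) for 90 min at 37 deg C to detect potentiation. Beta-arrestin recruitment was read as enzyme-fragment luminescence after 1 h at ambient temperature. Full response was set by 57 uM dopamine.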
Numbers without * were called inactive; . = no result given. Shown are actives, neighbours in structure and some others; about 2.1% of the full set was active somewhere.

SMILES | LDHA block | D2 PAM-1 | D2 ag-1 | D2 ag-2 | D2 antagonist | D2 PAM-2
COc1ccc(C2CN=NC23CCCc2ccccc2C3=O)cc1 (stereo not given) | 3.6 | -5.5 | -1.0 | 4.3 | -17.6 | 63.9*
Cc1ccc2cc(C(=O)NCC3CCN(C(C)C)C3)[nH]c2c1 (stereo not given) | 6.7 | . | . | . | . | .
CCCn1c(C(=O)OC)cc2c1ccn2-c1ccc(F)cc1 | 10.7 | 31.9* | 0.9 | -3.0 | 9.6 | 7.7
Cc1ccc(C2CC2C(=O)O)cc1 (stereo not given) | -0.8 | . | . | . | . | .
O=C(CCc1nc(-c2ccccn2)no1)NCc1ccc(-n2cncn2)nc1 | -4.2 | . | . | . | . | .
COc1cc2c(cc1OC)-c1c(c(C(=O)N3CCC(C(N)=O)CC3)nn1-c1ccccc1)C2 | -7.4 | . | . | . | . | .
Cc1ccccc1CS(=O)(=O)CCC(=O)NCCCN1CCN(c2ccccc2F)CC1 | -7.7 | -25.3 | 42.8* | 4.7 | 55.2* | -28.3
Cc1ccc(-c2[nH]ncc2/C=N/n2c(COc3ccccc3)nc3ccccc3c2=O)cc1 | -5.9 | 7.9 | 0.4 | 3.9 | -1.8 | 18.4
O=C1C2CCCCN2C(=O)N1CCCN1CCN(c2ccc(F)cc2)CC1 (stereo not given) | 1.0 | -9.8 | 0.8 | -1.2 | -11.9 | -22.3
Cc1ccc(/C=N/NC(=O)CSc2nnc(-c3ccccc3)n2-c2ccc(Cl)cc2)o1 | -0.5 | 8.2 | -0.1 | 14.4 | 12.3 | 54.1*
CCCCS(=O)CC(CS(=O)CCCC)OC(=O)c1ccccc1 (stereo not given) | -10.9 | -5.6 | 0.2 | -2.9 | -0.3 | -9.4
CCOc1ccc(/C=N/NC(=O)C(OC)c2ccccc2)cc1 (stereo not given) | -5.5 | 5.1 | 0.3 | 1.0 | 0.3 | 4.5
C=CCc1ccc(OCC(O)CN2CCc3ccccc3C2)c(OC)c1 (stereo not given) | 1.5 | -13.2 | 0.4 | -2.8 | 47.0* | -27.7
Cc1ccc2nc(/C(C#N)=C\c3ccc(C)s3)[nH]c2c1 | -3.9 | . | . | . | . | .
C/C(Cn1cnc([N+](=O)[O-])n1)=N\NC(=O)c1ccccc1O | 7.4 | 3.3 | 0.1 | 6.5 | 0.0 | -8.9
CCn1c(COc2ccccc2)nnc1SCC(=O)c1cccc([N+](=O)[O-])c1 | -5.9 | 34.6* | 0.3 | -0.7 | 6.3 | 8.0
Cc1nc2cc(-c3ccccc3)nn2c(C)c1CCC(=O)N1CCN(c2ccccn2)CC1 | . | -7.4 | -1.8 | . | 36.3* | .
CCN1CCN(Cc2cccc(Oc3ccccc3)c2)CC1 | -31.8* | -20.3 | -0.8 | -3.0 | -15.8 | -22.9
c1ccc(Cn2c[n+](Cc3ccccc3)cn2)cc1 | -1.3 | -5.6 | 0.5 | -2.8 | 43.1* | -5.0
Cc1cc(C)n(CCNC(=O)c2ccco2)n1 | -9.8 | 31.3* | 0.0 | -1.2 | -10.8 | 0.7
COc1ccc(C2=NOC3(CC(=O)N(c4ccc(F)cc4)C3=O)C2)c(OC)c1 (stereo not given) | -1.9 | -12.7 | -0.7 | 0.1 | 5.2 | 0.1
O=C(CCN1CCC(c2ccccc2)C1)c1ccccc1 (stereo not given) | 6.8 | . | . | 0.5 | . | -16.9
COc1cccc(/C=C/C(=O)OCC(=O)Nc2cc(C(F)(F)F)ccc2Cl)c1 | -0.2 | -7.2 | 2.3 | -1.4 | 34.3* | -2.6
CCN(CC)c1ccc(/C=N/n2c(=S)[nH]nc(C)c2=O)cc1 | -31.1* | 1.4 | -0.4 | -0.6 | -14.9 | 13.9
COCC(C)NC(=O)CSc1ncnc2sc(-c3ccccc3)cc12 (stereo not given) | -3.3 | -2.0 | 0.6 | -0.7 | 9.2 | -18.7
SMILES | LDHA block | D2 PAM-1 | D2 ag-1 | D2 ag-2 | D2 antagonist | D2 PAM-2
CCOc1ccc(OCC)c2sc(C)nc12 | -3.3 | 36.9* | -2.1 | -4.3 | -23.5 | -6.5
COCC1CCCN(Cc2cn(-c3ccccc3F)nc2-c2cc(C)sc2C)C1 (stereo not given) | -2.2 | -16.9 | 2.5 | -4.0 | 41.0* | -18.8
CN1CCN(S(=O)(=O)c2cccc(C(=O)NC3(C)CCS(=O)(=O)C3)c2)CC1 (stereo not given) | -4.0 | 40.7* | 0.2 | -0.1 | -1.5 | -21.8
CCOC(=O)C1CCCCN1C(=O)CCc1c(C)nc2cc(-c3ccccc3)nn2c1C (stereo not given) | -6.8 | 5.3 | 0.5 | 2.8 | 32.8* | -1.8
CSCCC(NC(=O)c1ccco1)C(=O)N1CCCC(C(F)(F)F)C1 (stereo not given) | -1.7 | -0.3 | -1.4 | -5.5 | 31.5* | -5.3
CC1CCCN(Cc2c(O)ccc3c4c(c(=O)oc23)CCCC4)C1 (stereo not given) | -1.4 | -20.2 | 0.1 | -4.6 | 36.0* | -31.0
CC(=O)Nc1ccc(-c2csc(Nc3ccc(O)cc3)n2)cc1 | -0.8 | . | . | . | . | .
O=C(NCCc1ccc(Cl)cc1)c1nnc(Cc2ccc(F)cc2)o1 | -6.6 | -0.5 | 0.2 | . | . | .
O=C(/C=C/C=C/c1ccc([N+](=O)[O-])cc1)c1ccccc1 | 9.0 | . | . | . | . | .

Screening data as filed in PubChem.
